High-throughput results deposited in PubChem BioAssay by National Center for Advancing Translational Sciences (NCATS).
IkB sig inh: suppresses IkB signaling in ABC-DLBCL reporter cells | AID 445 | hit rate 0.04% among 110,000 | Potency, µM (doses to about 57.1 µM), without a hit: at the highest dose IkBa stabilization activation | ABC-DLBCL IkBa-CBG/CBR dual luciferase ratio, 4 h; response scale: scaled: untreated 0%, proteasome inhibitor 100%; active = well fitted curve in the direction sought with a large enough effect in the signal ratio, not every such curve was filed as active; inconclusive = small, poorly fitted or top-dose-only effect, or a change in a side signal; the % refers to the signal ratio;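 also: the direction sought is a rising ratio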
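Luminescence ratio of IκBα-fused green versus native red beetle luciferase in OCI-Ly3 cells, 4 h post-doxycycline with compound; red signal alone, scaled from basal (0%) to zero light (-100%), flagged nonspecific or cytotoxic effects.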
TSHR ag: TSH receptor (human) agonism | Potency, µM (titrated, usually from 57.1 µM), for the others: at the highest dose activation, most hits filed as activators | P16473 | HEK293-CNG-TSHR cells (CNG channel as cAMP sensor), membrane potential dye, cAMP | hit rate 0.48% among 73,000; active = well fitted activation curve with a large enough effect in the main read-out, with a control signal flat, not every such curve was filed as active; inconclusive = small, poorly fitted or top-dose-only effect, or a change in a side signal; inactive = no such curve, though single readings can be large or run the other way; % of control where 0% means no effect;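 also: the control signal comes from parental cells without the receptor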
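HEK 293 cells stably expressing TSHR and a cAMP-gated CNG channel; parental CNG-only cells as counterscreen. Cells preloaded 60 min with membrane potential dye plus 100 uM RO 20-1724, then compound 30 min; fluorescence read at 590 nm.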
Hsp90 Hop PPI: changes Hsp90-Hop TPR2A binding signal, up or down; AlphaScreen TPR2A-His6 binding biotin-Hsp90 C-terminal peptide; Potency, µM (highest dose often 57 µM), for inactives: top-dose activity change, negative = inhibition; hit rate 0.44% among 71,000; AID 595; active = well fitted curve in either direction with a large enough effect; inconclusive = small, poorly fitted or top-dose-only effect, or another doubt; also: % is scaled to controls: 0 for no effect and ±100 for the full control effect
CRE-bla Fsk: modulators of forskolin-stimulated CRE signaling in CHO cells; CHO CRE-bla reporter (cAMP response element driving beta-lactamase), forskolin EC10, beta-lactamase ratio; Potency, µM (titrated, usually from 38.2 µM), inactives show at the highest dose activity change, negative = inhibition, actives largely listed as activators; hit rate 2.5% among 71,000; AID 662; active = well fitted activation curve with a large enough effect in the signal ratio, with a control signal flat, not every such curve was filed as active; inconclusive = small, poorly fitted or top-dose-only effect, or effect the other way, or a change in a side signal; the % refers to the signal ratio; also: % of control where 0% means no effect
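CRE-bla CHO cells stimulated with EC10 NKH 477 (water-soluble forskolin) and compound titrations, 3 h at 37C; beta-lactamase read with CCF4 after 2 h at room temperature. Activity from 460/530 nm emission ratio, AC50 values for positive or negative modulation.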
HEK293 cAMP ctrl: parental HEK293 cAMP activation (counter-screen) | parental HEK293 CNG cAMP sensor, membrane potential fluorescence | Potency, µM (series often up to 57.1 µM), for the others: at the top dose activation, usual class: activators | hit rate 2.5% among 73,000 | AID 938; active = well fitted activation curve with a large enough effect; inconclusive = small, poorly fitted or top-dose-only effect; inactive = no such curve, though single readings can be large or run the other way; also: % of control where 0% means no effect; nearly all actives have a fitted effect of over 55% in size
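Parental HEK 293 cells stably expressing a cAMP-gated CNG channel were loaded with membrane potential dye containing 100 uM RO 20-1724 for 60 min. Compound added for 30 min; depolarization read as fluorescence intensity at 590 nm.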
Starred values were filed as active, the others as inactive; u = inconclusive; x = not tested or not shown; [ ] = remark or other dose. A selection: hits, their analogues and other compounds. The true share with any hit is near 3.5%. Potency is read from the fitted curve at half-maximal effect.

SMILES	IkB sig inh	TSHR ag	Hsp90 Hop PPI	CRE-bla Fsk	HEK293 cAMP ctrl
CN(C)c1ccc(-c2ccc3ncnc(NC4CC4)c3c2)cc1	4%[11.4 µM]	1%	-3%	u	-11%
C=C1C(=O)C=C2CN(C(=O)c3ccccc3)[C@@](Cc3ccc(OC)cc3)(C(=O)OC)[C@@H]12	x	u	-1%	u	u
CCOC(=O)c1oc2ccc(S(=O)(=O)N3CCC(C)CC3)cc2c1C	0%	u	-2%	u	25µM*
CCCCOc1cc(C[C@@H]2CNC(=O)N2)ccc1OC	u	4%	0%	0.4µM*	1%
COc1cc(C2C(C#N)=C(N)Oc3cc(O)ccc32)cc2c1OCO2 (stereo not drawn)	7%	0%	-7%	-2%	16%
COc1ccc(-c2nnc(SCC(=O)N(Cc3ccccc3)C(C)(C)C)o2)cc1OC	2%	u	-8%	8%	32µM*
CN(Cc1ccco1)c1nc(-c2ccccc2C(F)(F)F)nc2ccccc12	5%[11.4 µM]	u	11%	5%	10µM*
COc1cccc(-c2oc3ccccc3c(=O)c2O)c1	-1%[11.4 µM]	u	u	-11%	u
Cc1nc(N(C)C)c2sc(=S)n(C)c2n1	-2%	6%	-1%[2.3 µM]	2.5µM*	4%
CCOC(=O)C1CCCN(c2nc(C)nc3c2oc2ccccc23)C1 (stereo not drawn)	-3%	24%	0%	1%	11%
CN(C)C(=O)c1ccc(-c2nc(NCc3cccnc3)c3ccccc3n2)cc1	-10%[11.4 µM]	19%	-5%	1.6µM*	6%
CCOC(=O)c1ccccc1NC(=O)N1CCOc2ccc(Cl)cc21	1%	x	x	x	x
Cc1oc(-c2ccc(Cl)cc2)cc1-c1nn2c(-c3ccoc3C)nnc2s1	1%	u	u	-8%	32µM*
CC(=O)NC(N1CCCCC1)C(F)(F)C(F)(F)C(F)(F)C(F)F (stereo not drawn)	0%	1%	0%	-5%	-1%
COc1cccc(CC(=O)Nc2ccc3nc(N4CCC(C)CC4)cc(C)c3c2)c1	-5%	x	x	x	x
Cc1ccccc1-n1c(SCc2ccccn2)nc2n[nH]c(C)c2c1=N	u	14%[11.4 µM]	-9%	1.3µM*	10%
CC(c1ccco1)N(C(=O)COc1ccc(Cl)cc1)c1ccccn1 (stereo not drawn)	-2%	13%	-1%	-11%	10%
CCOC(=O)c1c(NC(=O)CN2CCOCC2)sc2c1CCCC2=O	-2%	12%	-4%	u	20%
Cc1cc(NC(=O)C2CCC2)n(-c2ccccn2)n1	0%	6%	1%	3.2µM*	16%
CC(=O)C1(O)C(C)CC2C3CCC4CC(O)CCC4(C)C3=CCC21C (stereo not drawn)	-2%	u	-5%	11%	13µM*
O=C(NCc1ccco1)c1sc(=S)n2c1[nH]c(=O)c1ccccc12	u	u	-6%	u	25µM*
Cc1cccc(CNC(=O)Cc2csc3ccccc23)c1	2%	x	x	x	x
CCCCCn1c(-c2ccco2)nc2nc3ccccc3nc21	u	11%	10%	13µM*	15%
O=C(O)[C@H]1C[C@@H](CP(=O)(O)O)CCN1	0%	6%	2%	u	-3%
COCC(C)n1c(C)cc(C(=O)COC(=O)c2c(C)nn(-c3ccccc3)c2C)c1C (stereo not drawn)	u	u	-6%	u	u
COc1cccc(Cn2c(=O)c(-c3cccs3)nc3cnc(N4CCNCC4)nc32)c1	-1%[11.4 µM]	-14%	27%	u	-8%
Cc1occc1C(=O)N1CCN(C(c2ccccc2)c2ccccc2)CC1	u	32µM*	-14%	-16%	19%
